# Screen size: about 4,800 compounds; about 420 (8.8%) showed an effect of 50% or more. Shown is part of a subset that was picked to be rich in strong results.
# Tested on: Plasmodium falciparum
# Experiment: Confirmatory screen in NF54 nanoGlo assay, in single point, at 2uM, 72h
# Assay type: functional, Erythrocyte
# Conditions: timepoint 72 hour
row,SMILES,% Inhibition [%]
1,Cc1cccc(CN(C)C)c1OC(=O)N(C)C,-9
2,C=CCCC(CN1C[C@H]2CC=CC[C@H]2C1)Oc1ncc(F)cn1 (some centres not stated),77
3,CC(Cc1ccccc1)NC1CN2CCC1CC2 (configuration not stated),1
4,O=C1C2CCN(CC2)[C@H]1Cc1ccc(Cl)cc1,4
5,COc1ccc(-c2ccccc2N2CCNCC2)c2ccc(C)nc12,-4
6,COc1cc(=O)c(C(=O)N2CCC3(CC2)OCCO3)nn1-c1ccc(C)cc1,-5
7,CC[C@H]1C[N@@]2CC[C@H]1C[C@@H]2COC(=O)Nc1ccc(C(C)(C)C)cc1,4
8,Cc1cc(C(=O)NC2CC(C)n3ccnc32)nn1C(C)C (configuration not stated),58
9,Cc1ccc(NC(=O)N2CCC(=O)CC2)cc1Br,-4
10,CC(C)c1nc(CC(=O)N2CCN(Cc3nnc4n3CCCCC4)CC2)cs1,-12
11,Cc1ccc(C(O)(c2ccc(C)c(C)c2)[C@H]2C[N@]3CC[C@@H]2CC3)cc1C,6
12,COc1cccc(CNC(=O)N2CC[C@@H]3CCN(C)C[C@@H]32)n1,-2
13,COc1snc(C(Cl)(Cl)Cl)c1Cl,-2
14,C[N+]12CCC(CC1)[C@@H](C(O)(c1cccc(Cl)c1)c1cccc(Cl)c1)C2,24
15,Cc1nc(Cn2nc(C(C)(C)C)oc2=O)oc1C,0
16,O=C1N[C@](c2ccccc2)(C(F)(F)F)c2ccc3ccccc3c2O1,5
17,O=S(=O)(NC12CCCC1CNC2)c1onc(C2CC2)c1Cl (configuration not stated),95
18,CC(=O)N(C1CCN(Cc2ccccc2)CC1)C1(C(=O)Nc2ccc3[nH]ccc3c2)CCN(C)CC1,35
19,c1cc(-n2cnnn2)ccc1N[C@H]1CN2CCC1CC2,-14
20,Cc1cc(=O)c(OCC(=O)N2CCN([C@@H](c3ccccc3)c3ccc(Cl)cc3)CC2)c[nH]1,63
21,COC(=O)C(O)(c1ccc2c(c1)C(O)(C(F)(F)F)C(=O)N2C(C)C)C(F)(F)F (configuration not stated),8

row,SMILES,% Inhibition [%]
1,CN(C)S(=O)(=O)Nc1cccc(OC(=O)N2CCOCC2)c1,-10
2,CCC(CC)c1cc([C@H]2CN3CC[C@H]2C[C@@H]3CNS(=O)(=O)Cc2ccccc2)nc(-c2ccncc2)n1,63
3,CCOc1ccccc1N1C(=O)NC(=O)[C@@]2(Cc3cc(C)ccc3N(C)C2)C1=O,-10
4,CN(C)C(=O)CCCn1ccc(NC(=O)C2C(C)(C)C2(C)C)n1,-18
5,COc1ccc(-c2cc([C@H]3CN4CC[C@H]3C[C@@H]4CNC(=O)C3CCCCC3)n(C)n2)cc1OC,-9
6,CC(C)N1CCN(c2nc3nc[nH]c(=O)c3s2)CC1,4
7,CC(=O)N1N=C(c2cccnc2)O[C@H]1c1ccc(F)cc1,-10
8,CN1CCC2CCN(C(=O)c3cc(C4CC4)on3)C2C1 (configuration not stated),2
9,Nc1ccc(N2CCN3CCC[C@H]3C2)cc1,8
10,Cn1nc(OC(=O)Nc2ccccc2)cc1C(F)(F)F,6
11,CNc1snc(C)c1C(=O)N1CCC(C(=O)OC)(c2ccccc2)CC1,-2
12,O=C1CO[C@H]2CCN(Cc3cn4ccc(Br)cc4n3)C[C@@H]2N1,1
13,CN1CC[C@]2(CCN(c3ccnc4ccsc34)C2)C1,99
14,CC1CCNC(=O)C1NC(=O)Nc1ccc(C#N)c(C(F)(F)F)c1 (configuration not stated),8
15,CC1CCCCC1N1CCN(C(=O)COc2ccc(Br)cc2)CC1 (configuration not stated),3
16,O=C(N1CCN(C(c2ccccc2)c2ccccc2)CC1)C(O)(c1ccccc1)c1ccccc1,-4
17,CCCCC1(CCCC)C(=O)NC(=Nc2ccc(C)cc2)NC1=O,-18
18,CC1CN2CCCC2CN1C(=O)c1cc(C2CC2)on1 (configuration not stated),-17
19,CCN1CCC[C@H](NC(C2CCC2)C2CCC2)C1,-3
20,CCn1nccc1CNCCc1ccccc1,4
21,CN1CCN(CCO[C@@H](c2cccc(Cl)c2)c2ccccc2Cl)CC1,0

row,SMILES,% Inhibition [%]
1,Clc1cccc(CCN[C@H]2CCOC3(CCOCC3)C2)c1,7
2,c1cc(N2CC[C@@]3(CCCNC3)C2)c2sccc2n1,99
3,Cn1cc(/C=C2\CC3C4CCC5CCCCC5(C)C4CCC3(C)C2O)cn1 (configuration not stated),0
4,CCC(CC)c1cc([C@H]2CN3CC[C@H]2C[C@@H]3CO)nc(-c2ccncc2)n1,26
5,CCN(CC)CCC1C(=O)N(c2ccccc2)C(=O)N(c2ccccc2)C1=O,4
6,CCCS(=O)(=O)NC[C@H]1C[C@@H]2CCN1C[C@@H]2c1cc(C(CC)CC)nc(-c2ccncc2)n1,18
7,CCCC(=O)N(C1=CC2CCC(C1)N2C)c1ccccc1 (configuration not stated),1
8,COc1cc(OCC(=O)N2CCN([C@@H](C)Cc3ccccc3)CC2)cc(OC)c1OC,8
9,FC1(F)C[C@@H](COc2cccnc2)N(C2CCCCC2)C1,3
10,O=C(c1ccccc1)c1cc(Cl)ccc1NC(=O)[C@H]1CC(=O)N(c2ccc(F)cc2)C1,85
11,CC[C@H]1C[N@@]2CC[C@H]1C[C@@H]2COC(=O)Nc1ccccc1,3
12,Cc1ccc2c(c1)CCCN2C(=O)CN1CC=C(c2cnn(C)c2)CC1,43
13,COC(=O)[C@H]1CN(Cc2noc(C)n2)C[C@@H]1c1ccc(F)cc1F,-20
14,Cc1cc(C(F)(F)F)c2c(C(N)=O)cn(C(C)(C)C)c2n1,2
15,Clc1ccc(C2CC(c3cccnc3)Nc3nnnn32)cc1 (configuration not stated),-10
16,O=c1c2cc(Cl)ccc2nc(-c2cccnc2)n1-c1ccc(Br)cc1,0
17,O=C1N(c2ccccc2)C(=O)C2(Cc3cc(C(F)(F)F)ccc3N3CCC(c4ccccc4)CC32)C(=O)N1c1ccccc1 (configuration not stated),4
18,O=C(NCc1cc(F)cc(F)c1)c1cn(Cc2ccc(F)cc2)nn1,-15
19,CCC1(CC)C(=O)N(CN2CCCC2=O)C(=O)N(CN2CCCC2=O)C1=O,-17
20,O=C1O[C@@H]2CCN(Cc3ccccc3)[C@H]1C2,-15
